Only some compounds are listed: those with a hit (about 8.5% of all), similar ones and a draw of the others.
FBPA coupling cs: qHTS Assay for Inhibitors of Fructose-1,6-bisphosphate Aldolase from Giardia Lamblia: Coupling assay counterscreen. activity change, negative = inhibition, % at 58.2 µM, hits read low. 290,000 compounds, 0.67% hits. coupling enzyme system counterscreen, AmpLite Red fluorescence; in the data active = activity change below about -30%
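Counterscreen lacking aldolase: glyceraldehyde-3-phosphate coupling-enzyme reagent preincubated 10 min at RT with compound (at 57.5 uM final), then substrate/coupling system with AmpLite Red added; fluorescence read at 525/598 nm after 20 min RT.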
ALDH1A1 inh: qHTS Assay for Inhibitors of Aldehyde Dehydrogenase 1 (ALDH1A1) | Aldehyde dehydrogenase 1A1 (Homo sapiens), P00352 | Purified ALDH1A1, NADH fluorescence, propionaldehyde substrate | Potency, µM (series often up to 75.3 µM), hits mostly inhibitors | 220,000 compounds, 7.3% hits; active = well fitted inhibition curve with a large enough effect, not every such curve was filed as active; inconclusive = small, poorly fitted or top-dose-only effect, or another doubt; inactive = no such curve, though single readings can be large or run the other way
KDM4E inh: qHTS Assay for Inhibitors of Human Jumonji Domain Containing 2E (JMJD2E). Lysine-specific demethylase 4E (Homo sapiens), B2RXH2. JMJD2E catalytic domain, FDH-coupled NADH fluorescence (FDH is formaldehyde dehydrogenase). Potency, µM (highest dose often 57.1 µM), actives largely listed as inhibitors. 230,000 compounds, 1.6% hits. AID 2147, 2009; active = well fitted inhibition curve with a large enough effect, not every such curve was filed as active; inconclusive = small, poorly fitted or top-dose-only effect, or another doubt; inactive = no such curve, though single readings can be large or run the other way; also: nearly all actives have a fitted effect of over 50% in size
Sfp inh: qHTS Assay for Inhibitors of Bacillus subtilis Sfp phosphopantetheinyl transferase (PPTase). Biochemical Sfp PPTase activity, qHTS. Potency, µM, most hits filed as inhibitors. 310,000 compounds, 3.5% hits;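 also: the enzyme is Sfp with the accession as filed and its product quenches rhodamine fluorescence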
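Step 1, compound plus 15 nM Sfp-PPTase, 15 min, room temperature. Step 2, add rhodamine-CoA (5 uM) and BHQ-2-YbbR (12.5 uM). Step 3, read 525/598 nm fluorescence at 0 and 30 min.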
RGS12 GoLoco inh: qHTS Assay for Inhibitors of RGS12 GoLoco Motif Activity (Red Fluorophore); AID 880, 2007; Potency, µM (titrated, usually from 61.6 µM), usual class: inhibitors; Guanine nucleotide-binding protein G(i) subunit alpha-1 (Homo sapiens), P63096; Gai1:RGS12 GoLoco peptide FP, rhodamine, 10 min; 230,000 compounds, 0.44% hits; active = well fitted inhibition curve with a large enough effect, not every such curve was filed as active; inactive = no such curve, though single readings can be large or run the other way; also: nearly all actives have a fitted effect of over 30% in size
Target sequence (P63096 whole entry, looked up): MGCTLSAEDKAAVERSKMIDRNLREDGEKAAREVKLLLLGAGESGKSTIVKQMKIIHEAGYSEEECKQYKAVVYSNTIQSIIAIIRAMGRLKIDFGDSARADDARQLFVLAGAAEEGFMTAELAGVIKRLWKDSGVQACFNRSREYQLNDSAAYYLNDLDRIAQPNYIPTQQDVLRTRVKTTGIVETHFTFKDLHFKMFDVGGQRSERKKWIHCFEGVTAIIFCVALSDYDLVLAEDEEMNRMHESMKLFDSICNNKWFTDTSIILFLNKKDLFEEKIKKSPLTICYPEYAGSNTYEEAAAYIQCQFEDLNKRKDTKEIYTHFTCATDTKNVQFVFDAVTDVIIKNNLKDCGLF
NPSR antag: qHTS Assay for Antagonists of the Neuropeptide S Receptor: cAMP Signal Transduction | Q6W5P4 | CHO-NPSR cells, cAMP TR-FRET, antagonist mode | Potency, µM (top dose mostly 38.3 µM), usual class: inhibitors | 220,000 compounds, 1% hits | AID 1461, 2008; also: nearly all actives have a fitted effect of over 50% in size
Of the large screens only hits and unclear results are named; the others gave an inactive call. Unless noted, calls follow the shape of the dose curve; as a rule, active = well fitted curve in the direction sought with a large enough effect; inconclusive = small, poorly fitted or top-dose-only effect, or another doubt; inactive = no such curve, though single readings can be large; an effect the other way counts as inactive or inconclusive.

Cc1nc(CSc2nsc(/C=C/N(C)C)c2C#N)cs1	ALDH1A1 inh 6.3µM, Sfp inh inconclusive
CCN1CCN(CC(=O)N/N=C/c2cc(Br)cs2)CC1	Sfp inh 79.4µM (no result: ALDH1A1 inh, KDM4E inh, RGS12 GoLoco inh, NPSR antag)
Cc1ccc(C(=O)NN2C(=O)/C(=C/c3cn(C)c4ccccc34)SC2=S)cc1	RGS12 GoLoco inh 22.4µM
CC1CCCC(C)N1CC(O)COc1c(F)cc(Br)cc1F (stereo not drawn)	none
CC1=NN(C(=O)c2csc(C(C)C)c2)C(O)(C(F)(F)F)C1 (stereo not drawn)	KDM4E inh inconclusive
O=S(=O)(NC1CCCCCCC1)c1ccccc1	none (no result: ALDH1A1 inh, KDM4E inh, RGS12 GoLoco inh, NPSR antag)
Cc1nc2ncccn2c1-c1csc(Nc2ccc(S(N)(=O)=O)cc2)n1	none (no result: ALDH1A1 inh, KDM4E inh, RGS12 GoLoco inh, NPSR antag)
CC(=O)Nc1nonc1-n1nnc(C(=O)NCc2ccccc2)c1C	ALDH1A1 inh 11µM
CC(=O)N(C)c1ccc(NC(=S)Nc2ccccc2)cc1	none
CC(C)N1CCN(Cc2ccc(-c3ccccc3Cl)o2)CC1CCO (stereo not drawn)	ALDH1A1 inh inconclusive
NC(=O)C1(N2CCCCC2)CCN(C(=S)Nc2ccc(S(N)(=O)=O)cc2)CC1	ALDH1A1 inh inconclusive, Sfp inh 3.98µM
Cc1ccc(C(=O)NC(=S)NCc2ccco2)cc1	ALDH1A1 inh inconclusive
O=C(NCc1ccccc1)C1(c2cccc(F)c2)CCCC1	none
Nc1ccc(-c2n[nH]c(=O)c3ccccc23)cc1N	ALDH1A1 inh inconclusive, KDM4E inh inconclusive, Sfp inh 14µM
C/C(=N\Nc1nc(C)cc(=O)[nH]1)C1CC1	ALDH1A1 inh inconclusive, Sfp inh 39.8µM (no result: RGS12 GoLoco inh)
Cc1ccc2occ(CN3CCN(Cc4ccccc4)CC3)c(=O)c2c1	ALDH1A1 inh inconclusive
CCOc1c(C=C(C#N)C#N)c2ccccc2n1CC	ALDH1A1 inh inconclusive, Sfp inh 50.1µM
CCOC(=O)C1=C(N)N(c2ccccc2)C(=O)C1	ALDH1A1 inh inconclusive
Nc1ccc2nc[nH]c2c1	FBPA coupling cs -41, KDM4E inh inconclusive
NC(=O)C1(N2CCCCC2)CCN(C(=O)Nc2ccccc2C(F)(F)F)CC1	FBPA coupling cs -34.5, Sfp inh inconclusive
COc1ccc(OCC(O)CNCCOc2ccccc2OC)c(C(C)(C)C)c1 (stereo not drawn)	Sfp inh inconclusive (no result: ALDH1A1 inh, KDM4E inh, RGS12 GoLoco inh, NPSR antag)
C=CCN1C(=O)C(CC(=O)Nc2ccc(OC)cc2)SC1=Nc1ccc(S(N)(=O)=O)cc1 (stereo not drawn)	ALDH1A1 inh 7.9µM
CCc1ccc(C(C)NC(=O)/C(C#N)=C\c2cn[nH]c2-c2ccccc2)cc1 (stereo not drawn)	ALDH1A1 inh inconclusive, NPSR antag inconclusive
CCCCCn1c(CN2CCN(c3cccc(Cl)c3)CC2)nc2c1c(=O)n(C)c(=O)n2C	ALDH1A1 inh 3.55µM, NPSR antag inconclusive
COC(=O)C1C(=O)C(C(=O)/C=C/c2ccco2)C(=O)CC1(C)C (stereo not drawn)	Sfp inh 56µM (no result: NPSR antag)
Cc1ccc(CNC(=O)C2CCCN(S(=O)(=O)N3CC(C)CC(C)C3)C2)cc1 (stereo not drawn)	none (no result: FBPA coupling cs, ALDH1A1 inh, KDM4E inh, RGS12 GoLoco inh, NPSR antag)
CCC(=O)n1nc(-c2ccco2)nc1SCc1ccccc1	ALDH1A1 inh inconclusive, Sfp inh 44.7µM
Cc1occc1C(=O)N(C)Cc1nc(-c2ccc(Cl)cc2)no1	none (no result: ALDH1A1 inh, KDM4E inh, RGS12 GoLoco inh, NPSR antag)
O=C(CSc1nnc(NC(=O)c2ccccc2)s1)NCC1CCCO1 (stereo not drawn)	none (no result: ALDH1A1 inh, KDM4E inh, RGS12 GoLoco inh, NPSR antag)
Cc1ccc(NC(=O)CCC(=O)c2cccs2)cc1F	none (no result: ALDH1A1 inh, KDM4E inh, RGS12 GoLoco inh, NPSR antag)
CC1(C)C2CCC1(CS(=O)(=O)NCc1ccc(S(N)(=O)=O)cc1)C(=O)C2 (stereo not drawn)	none (no result: ALDH1A1 inh, KDM4E inh, RGS12 GoLoco inh, NPSR antag)
COc1ccc(/C=C/C(=O)NCC(c2ccc(F)cc2)N2CCOCC2)cc1OC (stereo not drawn)	KDM4E inh inconclusive (no result: ALDH1A1 inh)

Assay outcomes deposited in PubChem by National Center for Advancing Translational Sciences (NCATS).
